Laboratory results as given in the supplement of paper PMC6897291.
Counter-ions that a name gives are not always drawn.

Tested on: RIVA
Assay: growth inhibition by drug alone (1 - RLU/untreated control) (fraction); higher = stronger inhibition
Settings: 10 nM; time (day): 3; 177Lu-lilotomab satetraxetan 0 ug/ml
Method in brief: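 RIVA or U-2932 cells, untreated or pretreated 18 h with a radiolabelled anti-CD37 antibody conjugate (~600 MBq/mg; 0.5 µg/ml RIVA, 1 µg/ml U-2932), were washed and seeded at 3,000 cells/well on plates pre-printed with the Selleck Cambridge Cancer Compound library. Doses were 10/100 nM (RIVA) or 10/1,000 nM (U-2932). RealTime-Glo luminescence was read daily from day 3 after 1 h at 37°C. Growth inhibition is 1 − RLU/mean of 48 untreated no-drug wells per plate.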

| SMILES | growth inhibition by drug alone |
| --- | --- |
| Nc1nc2[nH]cc(CCc3ccc(C(=O)N[C@@H](CCC(=O)O)C(=O)O)cc3)c2c(=O)[nH]1 [Pemetrexed] | -0.121 |
| COc1cc2nccc(Oc3ccc(NC(=O)Nc4cc(C)on4)c(Cl)c3)c2cc1OC [Tivozanib (AV-951)] | 0.0535 |
| CCC(=O)N1CCN(c2ccc(-n3c(=O)ccc4cnc5ccc(-c6cnc7ccccc7c6)cc5c43)cc2C(F)(F)F)CC1 [Torin 1] | 0.0288 |
| COc1cccc2c1C(=O)c1c(O)c3c(c(O)c1C2=O)C[C@@](O)(C(=O)CO)C[C@@H]3O[C@H]1C[C@H](N)[C@@H](O)[C@H](C)O1 [Epirubicin Hydrochloride] | -0.0808 |
| Clc1ccc(Nc2nnc(Cc3ccncc3)c3ccccc23)cc1 [Vatalanib dihydrochloride (PTK787)] | -0.0393 |
| COc1cc2nccc(Oc3ccc(NC(=O)C4(C(=O)Nc5ccc(F)cc5)CC4)cc3)c2cc1OC [XL-184 free base (Cabozantinib)] | 0.0104 |
| C[C@@H](O[C@H]1OCCN(Cc2n[nH]c(=O)[nH]2)[C@H]1c1ccc(F)cc1)c1cc(C(F)(F)F)cc(C(F)(F)F)c1 [Aprepitant (MK-0869)] | -0.223 |
| COc1cc2c(cc1O)CC[C@@H]1[C@@H]2CC[C@]2(C)[C@@H](O)CC[C@@H]12 [2-Methoxyestradiol] | -0.258 |
| CNCc1ccc(-c2[nH]c3cc(F)cc4c3c2CCNC4=O)cc1 | -0.0585 |
| CC[C@@]1(O)C(=O)OCc2c1cc1n(c2=O)Cc2cc3c(CN(C)C)c(O)ccc3nc2-1 [Topotecan HCl] | 0.45 |
| Nc1cc(C(F)(F)F)c(-c2cc(N3CCOCC3)nc(N3CCOCC3)n2)cn1 | -0.24 |
| CC(C)(C)c1ccc(S(=O)(=O)/C=C/C#N)cc1 | -0.0115 |
| C[C@]1(c2nc3c(C(N)=O)cccc3[nH]2)CCCN1 [ABT-888 (Veliparib)] | -0.145 |
| Cc1ccc(NC(=O)c2ccc(CN3CC[C@H](N(C)C)C3)c(C(F)(F)F)c2)cc1Nc1nccc(-c2cncnc2)n1 [Bafetinib (INNO-406)] | 0.236 |
| C[C@]12CC[C@@H]3c4ccc(O)cc4CC[C@H]3[C@@H]1CCC2=O [Estrone] | -0.099 |
| O=C(c1ccc(OCCN2CCCCC2)cc1)c1c(-c2ccc(O)cc2)sc2cc(O)ccc12 [Evista (Raloxifene Hydrochloride)] | 0.0573 |
| CCN(CC)CCNC(=O)c1c(C)[nH]c(/C=C2\C(=O)Nc3ccc(F)cc32)c1C [Sunitinib Malate (Sutent)] | -0.117 |
| CCOc1ccc(Nc2nc(-c3c(C)nc4ccccn34)cs2)cc1 | 0.0293 |
| C=CC(=O)N1CCC[C@@H](n2nc(-c3ccc(Oc4ccccc4)cc3)c3c(N)ncnc32)C1 | 0.676 |
| CS(=O)(=O)c1cccc(CNc2nc(Nc3ccc4c(c3)CCC(=O)N4)ncc2C(F)(F)F)c1 | -0.0802 |
| CC(NC(=O)c1ccccc1/N=C/c1c(O)ccc2ccccc12)c1ccccc1 (stereo not given) [Sirtinol] | -0.0251 |
| CN(Cc1cnc2nc(N)nc(N)c2n1)c1ccc(C(=O)N[C@@H](CCC(=O)O)C(=O)O)cc1 [Abitrexate (Methotrexate)] | -0.206 |
| OCCn1cc(-c2cnc3nnn(Cc4ccc5ncccc5c4)c3n2)cn1 | 0.0383 |
| COc1cc(Nc2ncc(F)c(Nc3ccc4c(n3)NC(=O)C(C)(C)O4)n2)cc(OC)c1OC [R406(free base)] | 0.0167 |
| COc1cccc2c1C(=O)c1c(O)c3c(c(O)c1C2=O)C[C@@](O)(C(=O)CO)C[C@@H]3O[C@H]1C[C@H](N)[C@H](O)[C@H](C)O1 [Doxorubicin (Adriamycin)] | 0.198 |
| CN(NC(=O)CC(=O)NN(C)C(=S)c1ccccc1)C(=S)c1ccccc1 [Elesclomol] | 0.97 |
| CN(C)CCOc1ccc(/C(=C(/CCCl)c2ccccc2)c2ccccc2)cc1 [Toremifene Citrate (Fareston, Acapodene)] | 0.218 |
| CN1CCN(CCOc2cc(OC3CCOCC3)c3c(Nc4c(Cl)ccc5c4OCO5)ncnc3c2)CC1 [Saracatinib (AZD0530)] | -0.108 |
| CC(C)C[C@H](NC(=O)[C@H](Cc1ccccc1)NC(=O)c1cnccn1)B(O)O [Bortezomib (Velcade)] | 0.923 |
| Cn1cncc1[C@@](N)(c1ccc(Cl)cc1)c1ccc2c(c1)c(-c1cccc(Cl)c1)cc(=O)n2C [Tipifarnib (Zarnestra)] | -0.055 |
